The results in this text go back to PubChem BioAssay AID927 (National Center for Advancing Translational Sciences (NCATS), 2007).

Each structure is given as a SMILES string. Screen size: about 60,000 compounds; about 65 (0.1%) were called active. Entries that show only a call come without a potency. The call rests on the fitted dose curve; in most records, active means well fitted inhibition curve with a large enough effect; inconclusive means small, poorly fitted or top-dose-only effect; inactive means no such curve, though single readings can be large or run the other way. This excerpt belongs to a sample that is enriched for actives.
Potency means the concentration at half of the fitted maximal effect.

The test deals with Ubiquitin carboxyl-terminal hydrolase 2 (Homo sapiens) (UniProt O75604). In words: qHTS Assay for Inhibitors of Ubiquitin-specific Protease USP2a. Further: nearly all actives have a fitted effect of over 60% in size. The following applies: USP2a enzymatic assay; Potency: qHTS inhibition; series mostly up to 38.3 µM. An excerpt: NIH Molecular Libraries Screening Centers Network [MLSCN]
Sequence of Ubiquitin carboxyl-terminal hydrolase 2 (Homo sapiens) (O75604 whole entry, looked up): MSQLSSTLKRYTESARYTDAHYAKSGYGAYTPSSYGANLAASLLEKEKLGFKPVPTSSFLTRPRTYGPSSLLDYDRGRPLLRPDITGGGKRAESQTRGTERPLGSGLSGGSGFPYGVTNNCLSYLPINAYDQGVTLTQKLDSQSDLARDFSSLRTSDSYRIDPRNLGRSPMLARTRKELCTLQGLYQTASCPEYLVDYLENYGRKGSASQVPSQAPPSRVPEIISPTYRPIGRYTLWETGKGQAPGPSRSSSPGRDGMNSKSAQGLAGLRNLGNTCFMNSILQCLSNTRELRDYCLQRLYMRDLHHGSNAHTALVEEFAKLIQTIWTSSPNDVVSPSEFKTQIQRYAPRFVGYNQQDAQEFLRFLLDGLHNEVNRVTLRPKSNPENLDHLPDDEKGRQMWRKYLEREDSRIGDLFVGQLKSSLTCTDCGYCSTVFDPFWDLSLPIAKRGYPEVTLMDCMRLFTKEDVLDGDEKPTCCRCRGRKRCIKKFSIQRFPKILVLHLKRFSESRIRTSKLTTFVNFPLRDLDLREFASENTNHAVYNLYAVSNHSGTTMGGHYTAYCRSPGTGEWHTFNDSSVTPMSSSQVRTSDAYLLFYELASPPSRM
NIH Chemical Genomics Center [NCGC]
PI Name: Nicholson, Ben. Progenra Inc, Malvern, PA
Homeostasis of cellular proteins is maintained through a combination of synthesis and degradation. The pathway that accounts for the majority of protein degradation is the ubiquitin-proteasomal pathway. Ubiquitin (Ub) is highly conserved in all cells and the generation of a multi-Ub chain typically targets proteins for degradation by the proteasome. However, ubiquitination is highly reversible and dynamic. Deubiquitination, the reverse process, is catalyzed through the action of enzymes referred to as isopeptidases or deubiquitinating enzymes (DUBs). This group of enzymes is collectively responsible for maintaining adequate pools of free ubiquitin and regulating the ubiquitination status of cellular proteins. The class of DUBs referred to as the ubiquitin-specific proteases (USP) family functions endoproteolytically to cleave Ub chains from a wide range of protein substrates. USP2a deubiquitinates fatty acid synthase (FASN) which has recently been identified as an emerging oncology target. To identify inhibitors of USP2a a cell-free assay was employed.
The reporter enzyme chosen is phospholipase A2 (PLA2), which has an absolute requirement for a free amino terminus. Thus, fusion of a UBL to the N-terminus of PLA2 inactivates PLA2. When the UBL-PLA2 reporter enzyme is cleaved by USP2, the activated reporter can subsequently act on its substrate, which is the commercially available NBD C6-HPC (Invitrogen). Thus, this coupled assay gives a fluorescent read-out, which is generated through the cleavage of the PLA2 reporter enzyme. The assay, developed by Progenra, Inc. uses Ub-PLA2 and USP2a at near equal and low (nM) amounts and has been licensed for sale by LifeSensors, Inc. as the Ub-IsoPro1 kit.
NCGC Assay Protocol Summary:
The assay buffer, prepared fresh at the day of the assay, contains 20mM Tris-HCl pH 8.0, 2mM CaCl2, 2mM beta-Mercaptoethanol, 0.1% DMSO. 3ul of 40nM (20nM final) USP2 core, which is stored on ice, is dispensed into a medium-binding black solid Kalypsys 1,536 well plate using the Kalypsys dispenser. The assay plate is then pinned with 23nL compound with the Kalypsys pintool in columns 5-48. The controls are pinned as follows: column 1&2 two-fold dilutions of 2M NEM in duplicate; column 3 DMSO; column 4 2M NEM (final concentration 38.2mM). The assay plate is incubated at RT for 30min. Subsequently, 3uL of 40nM (20nM final) Ub-PLA2 and 40uM (20uM final) NBD C6-HPC (stored on ice and protected from light) were dispensed into the plate using the Kalypsys dispenser. Plates were read immediately (0 Hour) on an Envision (Perkin Elmer) plate reader using the following wavelengths Ex 460nm /Em 535nm. Then, the assay plates were incubated for 2.5 hours and read again on the Envision using the same settings
Data were normalized to the to AC100 inhibition (NEM). Concentration-response curves were fitted to the normalized data and the concentration-response curves were then classified based on curve quality (r2), response magnitude and degree of measured activity. The time zero reading was used to flag fluorescence artifacts.
Keywords: ubiquitination, deubiquitination, proteases, profluorescent, MLSMR, MLSCN, NIH Roadmap, qHTS, NCGC
Consider `Clc1ccc(C(c2ccc(Cl)cc2)n2cc[n+](C[C@@H](OCc3ccc(Cl)cc3Cl)c3ccc(Cl)cc3Cl)c2)cc1`, for which the Potency was 25.1 µM (active). The value for `C=CCSSCC=C` was “inactive”; that for `COC1CC(OC2CC[C@@]3(C=O)C4CC[C@]5(C)C(C6=CC(=O)OC6)CC[C@@]5(O)C4CC[C@]3(O)C2)OC(C)C1O` (stereo not given in full) was “inactive”; that for `COc1ccc(C2Oc3c(I)c(OC)cc(OC)c3CC2O)cc1OC` (stereo not given) was “inactive”. With `COc1cc2c(cc1OC)[C@@H]1C(=O)c3ccc(O)c(CC=C(C)C)c3OC1CO2` (stereo not given in full), the Potency result is “inactive”.
